Compound activity from PubChem.
Pf Dd2 inh – P. falciparum Dd2 growth inhibitors, primary screen, SYBR Green fluorescence, single dose replicates | 72 h; hits give low values | activity change, % at 10 µM | 94,000 compounds, 2.3% hits; in the data active means activity change below about -80%; inconclusive means no clear call, values can overlap the other calls
C diff growth – C. difficile growth inhibitors, primary screen, HTS; Clostridium difficile clinical isolate growth, OD600, 24 h; hits give low values; growth activity, negative = inhibition, % at 16 µg/mL (by protocol); 86,000 compounds, 0.25% hits; AID 1259249, 2017;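 active means mean growth activity at or below -80% and every replicate also at or below -80%; inconclusive means mean at or below -80% but some replicate above -80%; inactive means mean growth activity above -80%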;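 further: 0% = DMSO wells and -100% = levofloxacin 16 µg/mL wells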
Active calls of the source: *. Hits are enriched below; roughly 2.4% of the tested compounds scored in any of these assays.

For COc1ccccc1-c1cn(CC[C@H]2CC[C@H](NS(=O)(=O)c3ccccc3C)[C@@H](CO)O2)nn1 the results were Pf Dd2 inh -21.4 and C diff growth -2.1.
For C[C@H](CO)N1C[C@H](C)[C@H](CN(C)C(=O)Nc2ccc(C(F)(F)F)cc2)OCCCC[C@H](C)Oc2ccc(NS(=O)(=O)c3ccc(Cl)cc3)cc2C1=O the results were Pf Dd2 inh 1.1 and C diff growth 6.6.
COc1ccc2c3c([nH]c2c1)[C@H](CO)N(C(=O)C1CCC1)CC31CCN(C)CC1 was read as Pf Dd2 inh 54.3 and C diff growth 19.0.
Screening CNC[C@@H]1Oc2c(NC(=O)Nc3ccc(F)cc3)cccc2C(=O)N([C@H](C)CO)C[C@H]1C returned Pf Dd2 inh 3.9 and C diff growth 5.0.
Screening C[C@H](CO)N1C[C@H](C)[C@H](CN(C)C(=O)c2ccncc2)OCCCC[C@H](C)Oc2ccc(NS(C)(=O)=O)cc2C1=O returned Pf Dd2 inh 65.3 and C diff growth -3.0.
`C[C@@H]1CCCCO[C@@H](CN(C)C(=O)Nc2cccc3ccccc23)[C@@H](C)CN([C@@H](C)CO)C(=O)c2cc(NC(=O)Nc3ccc(C(F)(F)F)cc3)ccc2O1` gave Pf Dd2 inh -91.2* and C diff growth 6.0.
Screening COc1ccc2c3c(n(C)c2c1)[C@@H](CO)N(C(=O)c1ccccc1)CC31CCN(C(=O)c2ccccc2)CC1 returned Pf Dd2 inh -87.0* and C diff growth -3.8.
For C[C@@H]1CCCCO[C@H](CN(C)C(=O)Nc2ccc(F)cc2)[C@H](C)CN([C@@H](C)CO)C(=O)c2cc(NS(=O)(=O)c3ccccc3)ccc2O1 the results were Pf Dd2 inh -91.5* and C diff growth -0.3.
COCC(=O)N1CC2(C1)[C@H](c1ccc(-c3ccccc3)cc1)[C@@H](CO)N2C(=O)COC was read as Pf Dd2 inh -13.4 and C diff growth 16.2.
For CCCN(C)C[C@@H]1Oc2ncc(C#Cc3ccc(F)cc3)cc2C(=O)N([C@H](C)CO)C[C@@H]1C the results were Pf Dd2 inh -77.7 and C diff growth 34.2.
For C[C@@H]1CN([C@H](C)CO)C(=O)c2cc(NC(=O)c3ccccc3)ccc2O[C@@H](C)CCCCO[C@@H]1CN(C)S(=O)(=O)c1ccc(F)cc1 the results were Pf Dd2 inh -85.1* and C diff growth 5.3.
Screening CO[C@@H]1CN(C)C(=O)c2ccc(NC(=O)C3CC3)cc2OC[C@@H](C)N(C(=O)c2ccncc2)C[C@@H]1C returned Pf Dd2 inh 6.7 and C diff growth -2.5.
C[C@@H]1CCCCO[C@H](CN(C)C(=O)Nc2cccc3ccccc23)[C@@H](C)CN([C@@H](C)CO)C(=O)c2cc(NC(=O)C3CCCCC3)ccc2O1 was read as Pf Dd2 inh -84.8* and C diff growth 1.4.
Screening CC=Cc1ccc2n(c1=O)C[C@H]1[C@H](CO)[C@@H](C(=O)NC3CCC3)N(C(=O)C3CCC3)[C@@H]21 (mixture of isomers) returned Pf Dd2 inh 12.1 and C diff growth 1.6.
For C[C@H]1CN([C@@H](C)CO)C(=O)c2cc(/C=C/c3ccccc3)cnc2O[C@@H]1CN(C)C(=O)c1cccc(F)c1 the results were Pf Dd2 inh -82.7* and C diff growth 1.4.
For CO[C@H]1CN(C)C(=O)c2cc(NS(=O)(=O)c3ccc(Cl)cc3)ccc2OC[C@H](C)N(C)C[C@@H]1C the results were Pf Dd2 inh -6.7 and C diff growth -1.9.
`Cc1ccc(S(=O)(=O)Nc2ccc3c(c2)C(=O)N([C@@H](C)CO)C[C@@H](C)[C@@H](CN(C)C(=O)Nc2ccc(F)cc2)OCCCC[C@H](C)O3)cc1` gave Pf Dd2 inh -72.1.
For COc1ccc(NC(=O)N(C)C[C@H]2Oc3cc(-c4ccc(C)cc4)ccc3S(=O)(=O)N([C@H](C)CO)C[C@H]2C)cc1 the results were Pf Dd2 inh -75.0 and C diff growth 5.1.
Screening Cc1ccc(S(=O)(=O)N(C)C[C@@H]2OCc3ccccc3-c3c(n(C)c4ccccc34)C(=O)N([C@H](C)CO)C[C@H]2C)cc1 returned Pf Dd2 inh -81.9*.
Screening C[C@H](CO)N1C[C@H](C)[C@H](CN(C)S(=O)(=O)c2ccc([N+](=O)[O-])cc2)OCc2ccccc2-c2c(n(C)c3ccccc23)C1=O returned Pf Dd2 inh -92.3* and C diff growth 2.5.
For N#C[C@H]1[C@@H](c2ccccc2C2=CCCC2)[C@H](CO)N1C(=O)C1CCCC1 the results were Pf Dd2 inh 32.0 and C diff growth -9.1.
For CC(C)CC#Cc1ccc([C@H]2[C@@H](CO)N3CCCCN(C(=O)Nc4ccccc4)C[C@H]23)cc1 the results were Pf Dd2 inh -22.9 and C diff growth -87.5*.
Screening CO[C@H]1CN(C)C(=O)c2ccc(NC(=O)c3ccc4c(c3)OCO4)cc2OC[C@@H](C)N(CC2CC2)C[C@H]1C returned Pf Dd2 inh -2.1.
